Some test systems named below: SK-MEL-2 melanoma; EKVX NSCLC; SN12C renal; UO-31 renal; TK-10 renal; ACHN renal; CAKI-1 renal; A498 renal; MOLT-4 leukemia; SR leukemia; RPMI-8226 leukemia; OVCAR-8 ovarian; OVCAR-5 ovarian; OVCAR-4 ovarian; SK-OV-3 ovarian; IGROV1 ovarian; OVCAR-3 ovarian; HS 578T breast; NCI/ADR-RES ovarian.
Holding throughout (experiment): NCI-60 one-dose screen, 48 h (100 = growth as untreated, 0 = no growth, -100 = all killed)
What all share (conditions): 10 µM unless noted

This is part of a sample that, as a whole, favours compounds with a hit. Of some 83,000 tested, about 20% had one in any assay.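 Step 1: grow cells in 96-well plates. Step 2: add test compound at a single concentration. Step 3: incubate 48 h. Step 4: record percent growth.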 Values without a mark were called inactive. Activity calls are given as the source filed them. The calls were made as follows: active = growth percent below 10; inactive = the rest.

Consider `NC(=N\N=C/c1ccccc1[N+](=O)[O-])/C(N)=N\N=C/c1ccccc1[N+](=O)[O-]`, for which the growth is 98.4% with SK-MEL-2 melanoma; 98.5% in the assay with EKVX NSCLC; 108% in the assay with SN12C renal; 116% in the assay with UO-31 renal; 99.6% in the assay with TK-10 renal; 109% with ACHN renal. Besides, the growth in the assay on CAKI-1 renal is 95.2%; with A498 renal it was 85.9%; in the assay on MOLT-4 leukemia, 113%; with SR leukemia it was 107%; in the assay on RPMI-8226 leukemia it was 88.2%; with OVCAR-8 ovarian, 109%. The growth was 109% with OVCAR-5 ovarian; 111% with OVCAR-4 ovarian; 102% in the assay on SK-OV-3 ovarian; 136% in the assay on IGROV1 ovarian; 116% with OVCAR-3 ovarian; 100% in the assay with HS 578T breast. Besides, the growth in the assay on NCI/ADR-RES ovarian was 114%.

On to `CC(CN1CCCCC1)C(=O)c1ccccc1` (stereo not given), for which the growth with SK-MEL-2 melanoma was 102%; with EKVX NSCLC, 104%; in the assay with SN12C renal, 105%; in the assay on UO-31 renal, 92.4%; in the assay on TK-10 renal, 96.7%; in the assay with ACHN renal, 107%. In addition, the growth in the assay on CAKI-1 renal was 101%; in the assay on A498 renal, 84%; with MOLT-4 leukemia, 106%; in the assay with SR leukemia it was 97.3%; with RPMI-8226 leukemia, 78%; in the assay with OVCAR-8 ovarian, 102%. Moreover, the growth with OVCAR-5 ovarian is 101%; in the assay on OVCAR-4 ovarian, 114%; in the assay with SK-OV-3 ovarian, 106%; in the assay with IGROV1 ovarian, 109%; in the assay with OVCAR-3 ovarian, 109%; with HS 578T breast, 103%. In addition, the growth in the assay on NCI/ADR-RES ovarian was 108%.

`CC/C=C\C[C@H](O)C/C=C1/C(=O)C=C[C@@H]1C/C=C\CCCCO`: the growth in the assay with SK-MEL-2 melanoma was 62.5%; with EKVX NSCLC it was 69.3%; in the assay with SN12C renal it was -15.9% (active); in the assay with UO-31 renal it was -74.2% (active); in the assay with TK-10 renal, 5.32% (active); in the assay with ACHN renal, -69.3% (active). For the same compound, the growth with CAKI-1 renal is 0.105% (active); with A498 renal it was 100%; with MOLT-4 leukemia it was 8.39% (active); in the assay on SR leukemia, -5.23% (active); in the assay on RPMI-8226 leukemia it was -12.9% (active); with OVCAR-8 ovarian, -27.5% (active). Further, the growth in the assay with OVCAR-5 ovarian was 39.2%; in the assay on OVCAR-4 ovarian, 49.7%; in the assay on SK-OV-3 ovarian, 83.2%; in the assay on IGROV1 ovarian, 15.5%; with OVCAR-3 ovarian it was 2.43% (active); in the assay with HS 578T breast, 75.6%. In addition, in the assay with NCI/ADR-RES ovarian, the growth was 9.46% (active).

As to `CCOc1ccccc1-c1cc(-c2cccs2)c(C#N)c(=O)[nH]1`, the growth is 98.4% with SK-MEL-2 melanoma; 97.5% with EKVX NSCLC; 83.3% in the assay on SN12C renal; 68.8% in the assay on UO-31 renal; 110% with TK-10 renal; 95.6% with ACHN renal. The growth in the assay on CAKI-1 renal was 76.1%; with A498 renal, 70.2%; with MOLT-4 leukemia, 92.9%; in the assay on SR leukemia, 77.4%; in the assay on RPMI-8226 leukemia, 91.2%; with OVCAR-8 ovarian, 95%. The growth in the assay on OVCAR-5 ovarian is 94.6%; with OVCAR-4 ovarian it was 39.2%; in the assay on SK-OV-3 ovarian it was 98.7%; in the assay on IGROV1 ovarian it was 66.7%; in the assay with OVCAR-3 ovarian, 99.7%; in the assay with HS 578T breast, 76.6%. Also, the growth with NCI/ADR-RES ovarian is 76.7%.

As for `C[C@@]1(CCC#N)[C@H]2CC[C@@H]3[C@H]4[C@H](C(=O)/C=C/c5cccnc5)CC[C@]4(C#N)CC[C@@]3(C)[C@]2(C)CC[C@H]1C(=O)/C=C/c1cccnc1`, the growth was 77.7% in the assay with SK-MEL-2 melanoma; 98.1% with EKVX NSCLC; 65.4% in the assay with SN12C renal; 87.3% in the assay with UO-31 renal; 101% with TK-10 renal; 56.3% in the assay with ACHN renal. Besides, the growth is 68.7% in the assay with CAKI-1 renal; 99% with A498 renal; 11.7% in the assay on MOLT-4 leukemia; 12.9% in the assay on SR leukemia; -2.94% (active) with RPMI-8226 leukemia; 34.7% with OVCAR-8 ovarian. Further, the growth in the assay on OVCAR-5 ovarian was 136%; with OVCAR-4 ovarian, 69.1%; with SK-OV-3 ovarian, 89.7%; in the assay on IGROV1 ovarian, 45.7%; with OVCAR-3 ovarian it was 39.9%; in the assay with HS 578T breast it was 78.4%. Moreover, the growth in the assay with NCI/ADR-RES ovarian was 65.1%.

For `N=C(N)c1ccc(-c2ccc(-c3cncc4ccccc34)s2)s1`, the growth in the assay on SK-MEL-2 melanoma was 79.3%; with EKVX NSCLC, -65.7% (active); in the assay on SN12C renal, -63% (active); with UO-31 renal, -76.6% (active); with TK-10 renal, -93.5% (active); with ACHN renal, -88.5% (active). For the same compound, the growth in the assay on CAKI-1 renal was -91.4% (active); with A498 renal it was 70.2%; in the assay on MOLT-4 leukemia it was -50.3% (active); in the assay with SR leukemia, -29.3% (active); with RPMI-8226 leukemia, -33.5% (active); in the assay with OVCAR-8 ovarian, -67.9% (active). Besides, the growth in the assay with OVCAR-5 ovarian is -69.3% (active); in the assay on OVCAR-4 ovarian it was -90.4% (active); with SK-OV-3 ovarian, 64.4%; in the assay with IGROV1 ovarian, -75.1% (active); in the assay with HS 578T breast, -49.6% (active); in the assay with NCI/ADR-RES ovarian it was -53% (active).

For the compound `CCCCCCCCCCN(CCCCCCCCCC)CC(=O)c1ccc2cc(Br)c3ccccc3c2c1`, the growth with SK-MEL-2 melanoma was 101%; with EKVX NSCLC, 83.5%; in the assay on SN12C renal it was 81.1%; with UO-31 renal it was 2.3% (active); in the assay with TK-10 renal, 79.9%; with ACHN renal, 97.3%. In addition, the growth with CAKI-1 renal is 46.3%; in the assay with A498 renal, 53.2%; in the assay on MOLT-4 leukemia, -39.6% (active); in the assay with SR leukemia, -28.5% (active); in the assay on RPMI-8226 leukemia, -33.1% (active); in the assay on OVCAR-8 ovarian it was 86.9%. Besides, the growth in the assay with OVCAR-5 ovarian was 95.3%; in the assay with OVCAR-4 ovarian, 77.4%; in the assay on SK-OV-3 ovarian, 104%; with IGROV1 ovarian, -79.5% (active); in the assay with OVCAR-3 ovarian it was 51.2%; with NCI/ADR-RES ovarian it was 64.8%.

With `Cc1cccc(Cc2cnc(NC(=O)/C=C/c3ccco3)s2)c1`, the growth in the assay with SK-MEL-2 melanoma was 30.8%; with EKVX NSCLC, 33.7%; in the assay with SN12C renal, 29.3%; in the assay on UO-31 renal it was 37.3%; in the assay with TK-10 renal, 52.8%; with ACHN renal, 35.3%. Besides, the growth was 30.4% with CAKI-1 renal; 13.8% in the assay on A498 renal; 15.9% with MOLT-4 leukemia; 13.7% in the assay with SR leukemia; 27.9% in the assay on RPMI-8226 leukemia; 13.7% with OVCAR-8 ovarian. Moreover, the growth in the assay with OVCAR-5 ovarian is 39.1%; in the assay with OVCAR-4 ovarian, 55.6%; in the assay with SK-OV-3 ovarian it was 33%; in the assay on IGROV1 ovarian, 22.2%; with OVCAR-3 ovarian, -2.76% (active); with HS 578T breast, 14.8%. In addition, in the assay with NCI/ADR-RES ovarian, the growth is -24.6% (active).

Turning to `COc1ccc2[nH]c(O)c(/C=c3/cc4c(c(-c5ccc(F)c(OC)c5)n3)=Nc3ccccc3-4)c2c1`, the growth with SK-MEL-2 melanoma is 96.3%; in the assay with EKVX NSCLC it was 89.5%; in the assay on SN12C renal it was 88.6%; in the assay with UO-31 renal, 74.7%; in the assay with TK-10 renal, 87.2%; in the assay on ACHN renal it was 52.2%. Besides, the growth in the assay with CAKI-1 renal was 88.3%; with A498 renal, 69.6%; with MOLT-4 leukemia, 1.77% (active); in the assay with SR leukemia it was 2.4% (active); in the assay on RPMI-8226 leukemia it was -20.4% (active); with OVCAR-8 ovarian it was 60.4%. The growth is 93.9% in the assay on OVCAR-5 ovarian; 6.42% (active) in the assay on OVCAR-4 ovarian; 107% in the assay on SK-OV-3 ovarian; 84.6% in the assay on IGROV1 ovarian; -34.4% (active) in the assay with OVCAR-3 ovarian; 84.7% with HS 578T breast. Further, the growth in the assay with NCI/ADR-RES ovarian was 32.7%.

Take `COc1ccc(-c2csc(C3=C(O)CN(CCCN4CCCC4=O)C3=N)n2)cc1OC`: the growth with SK-MEL-2 melanoma was 99.2%; in the assay with EKVX NSCLC it was 97.5%; with SN12C renal, 105%; in the assay with UO-31 renal, 83.8%; in the assay with TK-10 renal, 127%; in the assay with ACHN renal, 103%. Moreover, the growth is 103% with CAKI-1 renal; 100% in the assay on A498 renal; 81% in the assay with MOLT-4 leukemia; 77.1% with SR leukemia; 85.5% in the assay on RPMI-8226 leukemia; 94.6% with OVCAR-8 ovarian. Also, the growth is 94.2% in the assay with OVCAR-5 ovarian; 116% with OVCAR-4 ovarian; 109% in the assay on SK-OV-3 ovarian; 63.9% with IGROV1 ovarian; 92.9% with HS 578T breast; 100% with NCI/ADR-RES ovarian.

On to `CC(=O)N1N=C(c2ccc(Nc3nc(Nc4ccc(F)cc4)nc(Nc4ccc(F)cc4)n3)cc2)CC1c1cccc([N+](=O)[O-])c1` (stereo not given), for which the growth is 62.5% in the assay on SK-MEL-2 melanoma; 90.2% in the assay with EKVX NSCLC; 98.1% in the assay with SN12C renal; 73% in the assay on UO-31 renal; 104% in the assay on TK-10 renal; 93% in the assay on ACHN renal. The growth in the assay on CAKI-1 renal is 124%; with A498 renal, 78.9%; in the assay with MOLT-4 leukemia, 8.35% (active); in the assay on SR leukemia, 22.4%; in the assay with RPMI-8226 leukemia, 19.8%; with OVCAR-8 ovarian, 91.6%. The growth in the assay on OVCAR-5 ovarian is 75.5%; in the assay on OVCAR-4 ovarian, 47.8%; with SK-OV-3 ovarian, 110%; in the assay with IGROV1 ovarian it was 76.9%; with OVCAR-3 ovarian it was 235%; in the assay with HS 578T breast, 96.5%. Further, the growth in the assay with NCI/ADR-RES ovarian is 67.2%.

Turning to `O=C(Nc1ccc(Nc2ccncc2)cc1)c1ccc(C(=O)Nc2ccc(Nc3ccncc3)cc2)cc1`, the growth with SK-MEL-2 melanoma was 53.7%; in the assay on EKVX NSCLC it was 91.8%; in the assay with SN12C renal, 88.1%; in the assay with UO-31 renal, 89.4%; with TK-10 renal, 137%; in the assay with ACHN renal, 97.2%. For the same compound, the growth is 81.6% with CAKI-1 renal; 117% with A498 renal; 71.5% in the assay with MOLT-4 leukemia; 52.4% with SR leukemia; 3.64% (active) in the assay with RPMI-8226 leukemia; 74.5% in the assay with OVCAR-8 ovarian. In addition, the growth in the assay on OVCAR-5 ovarian was 51.1%; in the assay with OVCAR-4 ovarian, 68.1%; with SK-OV-3 ovarian, 68%; in the assay with IGROV1 ovarian, 75.8%; with OVCAR-3 ovarian, 111%; with HS 578T breast, 88.2%. For the same compound, the growth in the assay on NCI/ADR-RES ovarian was 109%.

Values taken from PubChem BioAssay (NCI).
